ALOX12 inhib: inhibitors of human 12-lipoxygenase (ALOX12) | Potency, µM (titrated, usually from 57.1 µM), for inactives: at the top dose activity change, negative = inhibition, usual class: inhibitors | 150,000 compounds, 0.12% hits | P18054 | purified 12-hLO, xylenol orange hydroperoxide absorbance; note: potency is the fitted concentration of half-maximal effect; nearly all actives have a fitted effect of over 55% in size
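Hydroperoxide formation by human 12-lipoxygenase from 40 uM arachidonic acid was followed colorimetrically via ferric-xylenol orange complex, using the 573/405 nm absorbance ratio. Enzyme concentration was 150 nM, with 30 min reaction at room temperature.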
HPGD block: blocks human HPGD enzyme activity | P15428 | purified HPGD, NADH fluorescence kinetic, PGE2 substrate | Potency, µM, for the others: top-dose activity change, negative = inhibition, hits mostly inhibitors | 150,000 compounds, 4.3% hits | AID 894; active = well fitted inhibition curve with a large enough effect, not every such curve was filed as active; inconclusive = small, poorly fitted or top-dose-only effect, or another doubt; inactive = no such curve, though single readings can be large or run the other way; note: potency is the fitted concentration of half-maximal effect
Target sequence (P15428 whole entry, looked up): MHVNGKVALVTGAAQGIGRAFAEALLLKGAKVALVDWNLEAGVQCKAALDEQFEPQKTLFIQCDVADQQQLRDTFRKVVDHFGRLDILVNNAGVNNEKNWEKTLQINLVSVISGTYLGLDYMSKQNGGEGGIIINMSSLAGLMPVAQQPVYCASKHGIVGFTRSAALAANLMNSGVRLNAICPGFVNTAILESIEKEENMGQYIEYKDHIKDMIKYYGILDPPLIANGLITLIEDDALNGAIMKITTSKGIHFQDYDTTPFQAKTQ
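20 nM HPGD preincubated 15 min at room temperature with compound in 50 mM Tris-HCl pH 8, 0.01% Tween 20. Started with 1 mM NAD+ and 30 uM prostaglandin E2; NADH fluorescence (360/450 nm) read 5 times over 30-s intervals, last minus first.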
15-hLO-2 inh: inhibitors of human 15-lipoxygenase 2 (ALOX15B) | O15296 | purified 15hLO-2, xylenol orange hydroperoxide absorbance | Potency, µM (highest dose often 57.1 µM), for the others: at the top dose activity change, negative = inhibition, actives largely listed as inhibitors | 110,000 compounds, 0.56% hits; note: potency is the fitted concentration of half-maximal effect; nearly all actives have a fitted effect of over 60% in size
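Read-out: hydroperoxide product oxidises ferrous iron, measured as xylenol orange complex via the 573-to-405 nm absorbance ratio after 30 min. Reaction: 50 nM enzyme, 15 min compound preincubation, 45 uM arachidonic acid, 90 min RT, Hepes pH 7.5 with Triton X-100.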
IMPase Li cell: IMPase inhibition in cells with lithium potentiation | CHO-M1 cells, IP1 TR-FRET (IP-One), carbachol + lithium | Potency, µM (series often up to 59.4 µM), without a hit: top-dose activity, negative = IMPase inhibition, usual class: inhibitors | 210,000 compounds, 0.35% hits | AID 1457;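 note: IP1 builds up when IMPase is blocked and the TR-FRET signal falls; potency is the fitted concentration of half-maximal effect; plate controls were basal vehicle for no effect and high inhibitor control for full effect; nearly all actives have a fitted effect of over 50% in size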
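Lithium-sensitised IP1 accumulation assay; M1-expressing CHO cells treated 30 min at 37C with compound. Competitive antibody detection by time-resolved FRET followed a 10 min room-temperature lysis step.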
PNC inhibitor: inhibitors of perinucleolar compartment assembly; 140,000 compounds, 3.1% hits; AID 2417; activity change (PNC), negative = inhibition, % at 10 µM; PC3M PTB-GFP, PNC prevalence imaging, 16 h; hits give low values;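 active = readout at or below -70, meaning at least 70% loss of cells showing the perinucleolar compartment, a nuclear body marking cancer cells; inconclusive = readout between -30 and a set limit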;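 note: plate controls were DMSO wells for no effect and camptothecin positive control wells for full effect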
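Read-out is percentage of cells bearing a perinucleolar compartment, from automated 20x imaging of fixed, Hoechst-stained PC3M PTB-GFP cells. Cells were seeded 4 h, then exposed 16 h to compound (23 nl of library stock) in duplicate plates.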
IMPase cell inh: membrane-permeable compound that blocks inositol monophosphatase; CHO-M1 cells, IP1 accumulation, HTRF TR-FRET ratio; inhibition (IP1 accumulation), % at 46.1 µM; AID 901; 120,000 tested, under 10 active; active = well fitted curve in the direction sought with a large enough effect in the signal ratio, not every such curve was filed as active; inconclusive = small, poorly fitted or top-dose-only effect, or a change in a side signal; inactive = no such curve, though single readings can be large or run the other way; the % refers to the signal ratio;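 note: cells stimulated with carbachol in lithium chloride buffer; plate controls were DMSO basal wells for no effect and reference inhibitor wells for full effect; higher means more IMPase inhibition seen as more IP1 and lower FRET ratio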
Target sequence (P97697 whole entry, looked up): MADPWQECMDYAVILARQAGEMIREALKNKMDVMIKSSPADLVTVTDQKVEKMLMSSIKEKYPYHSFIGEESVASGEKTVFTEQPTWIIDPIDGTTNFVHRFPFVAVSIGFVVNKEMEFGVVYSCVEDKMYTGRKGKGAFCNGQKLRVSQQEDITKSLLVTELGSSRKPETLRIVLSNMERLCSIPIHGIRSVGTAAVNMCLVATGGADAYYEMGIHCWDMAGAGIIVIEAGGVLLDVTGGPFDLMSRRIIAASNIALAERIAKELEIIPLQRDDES
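Elevated IP1 in lysates lowers TR-FRET signal (665/620 ratio and 620 channel reported). Cells were CHO-M1, given carbachol (50 uM as added) plus 50mM LiCl, pH 7.4, 30 min, 37C; compounds titrated up to 46 uM; AC50 by Hill equation.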
Starred values were filed as active, the others as inactive; u = inconclusive; x = no result shown; [ ] = remark or other dose. In the library only some 5.4% were active in any assay of this set; here they are far more common. Unless noted, calls come from the whole dose curve; as a rule, active = well fitted curve in the direction sought with a large enough effect; inconclusive = small, poorly fitted or top-dose-only effect, or another doubt; inactive = no such curve, though single readings can be large; an effect the other way counts as inactive or inconclusive. Unless noted, % is set by controls: 0 for no effect and ±100 for the full control effect.

SMILES	ALOX12 inhib	HPGD block	15-hLO-2 inh	IMPase Li cell	PNC inhibitor	IMPase cell inh
CON(C)C(=O)Nc1ccc(Cl)cc1	-1.6%	-6.4%	9.2%	6.8%[38.3 µM]	-121.3*	4.2
O=C(O)C[C@H]1NCc2cc3ccccc3nc21	4.0%[11.4 µM]	-2.6%	-11.5%[11.4 µM]	13.3%	x	x
CC1COC2=C1C(=O)C(=O)c1c2ccc2c1CCCC2(C)C (stereo unspecified)	-6.4%[0.00818 µM]	20µM*	u	-8.3%	x	x
O=Nc1ccc(Nc2ccccc2)cc1	-14.7%	-13.9%	u	34.2%	x	x
C[C@@]12CC[C@H]3[C@@H](CC=C4C[C@H](OS(=O)(=O)O)CC[C@]43C)[C@H]1CCC2=O	1.7%	x	5.9%	x	x	9.2
O=[As](O)(O)c1ccc(NCc2ccccc2)cc1	-2.5%[11.4 µM]	0.0%	-6.7%[11.4 µM]	-6.2%	x	x
O[N+]1=CC=CCC1=S.On1ccccc1=S.[Zn]	-24.6%	u	u	16.4%	x	x
C=CCN1C(=O)/C(=C/c2ccc3c(c2)CCCN3CCC)C(=O)NC1=S	-17.5%	14.1µM*	x	3.9%	12.1	-1.0
CCCC/C(=N\O)c1c[nH]c2ccccc12	-3.8%	-6.2%	-9.1%	12.6%[38.3 µM]	-80.9*	-4.4
Nn1cnnc1	-3.4%	-6.8%	-4.6%	-7.9%	x	x
C=CC=O	1.1%	-6.8%	-5.9%	-0.3%	x	x
CCN1C(=O)/C(=C/c2ccc3c(c2)CCN3CCCCl)C(=O)NC1=S	-27.8%	7.94µM*	x	49.7%	-99.4*	x
CC1=CC(c2ccccc2)NC(=S)N1 (stereo unspecified)	-10.3%	12.6µM*	x	u	131.4	x
CN(C)Cc1c[nH]c2ccccc12	1.0%	-28.4%	-1.7%	-1.5%	x	0.9
O=C1NC(=S)N(C2CC2)C(=O)/C1=C/c1ccc2c(c1)CCN2CCCCl	-18.7%	11.2µM*	x	10.1%	56.5	5.0
CC(C)CNC(=O)c1c(N)n(Cc2ccc3c(c2)OCO3)c2nc3ccccc3nc12	-4.0%	u	-4.7%	31.7%[38.3 µM]	16.5	-2.9
O=C(O)C1(c2ccc(Cl)cc2)CCC1	-0.7%	-5.6%	-2.2%	29.7%[38.3 µM]	-80.9*	-10.4
COc1ccc(P2(=O)Nc3ccccc3N2)cc1	9.1%	25.1µM*	-6.2%	2.8%[38.3 µM]	24.8	u
CC(=O)Oc1c2c(c(CC=C(C)C)c3c1C(=O)C1=CC4CC5C(C)(C)OC(C/C=C(\C)C(=O)O)(C4=O)[C@]15O3)OC(C)(CCC=C(C)C)C=C2 (stereo partly specified)	u	28.2µM*	u	27.2%	x	x
c1ccc(Nc2ccc(Nc3ccccc3)cc2)cc1	12.6µM*	-22.3%	12.6µM*	33.3%	x	x
CC(=O)O[C@H]1CC[C@H]2[C@@H]3CCC4=C[C@@H](C5SCCS5)[C@H](OC(C)=O)C[C@]4(C)[C@H]3CC[C@@]12C	-1.9%[11.4 µM]	-16.6%	-5.7%[11.4 µM]	7.4%	x	x
[CH3][Hg][Cl]	-0.8%	u	-25.3%	3.3%	x	x
c1cc(CCN2CCCCC2)ccn1	-4.2%[11.4 µM]	-5.3%	2.4%[11.4 µM]	-5.8%	x	x
CC(c1ccc(F)cc1)n1cc(C(=O)NCc2ccc3c(c2)OCO3)nn1 (stereo unspecified)	-10.6%	x	-3.5%	x	-89.7*	3.6
CC(C)CC(N)C1(c2ccc(Cl)cc2)CCC1 (stereo unspecified)	-9.2%	-3.4%	56.9%	3.2%	x	x
Cc1ccc(N2C(=O)NC(=O)/C(=C\C=C\c3ccco3)C2=O)cc1C	-17.8%	10µM*	x	13.8%	34.4	x
CCCCN1C(=O)/C(=C/c2ccc(N3CCCCCC3)cc2)C(=O)NC1=S	-11.6%	-14.5%	x	6.4%	-20.4	-5.1
COc1ccc2c3c1O[C@@H]1C(=O)CC[C@@]4(O)[C@@H](C2)N(CC2CC2)CC[C@]314	-3.3%	x	3.8%	x	x	1.4
Cc1cccc(N2C(=O)NC(=O)/C(=C/c3ccc([N+](=O)[O-])o3)C2=O)c1	13.3%	12.6µM*	x	-3.7%	-20.8	x
CSc1ncc(/C=C2/C(=O)NC(=O)N(C3CCCCC3)C2=O)cn1	-15.5%	u	-1.7%	2.2%[38.3 µM]	u	5.6

Screening data: PubChem BioAssay, National Center for Advancing Translational Sciences (NCATS)
